According to PubChem BioAssay AID1159580 (chemical genetic matrix, 2015):
“And” between values parts separate entries of the source, which are not always exact repeats. Equal entries are not always repeated. Among all 5,500 compounds or so, about 2,000 (36%) were called active. About 18% were inconclusive and are not listed. Cut-off read from the data, not from the text of the source: active = normalized growth mostly below about 0.91 (no sharp cut-off); inconclusive = no clear call, values can overlap the other calls; inactive = mostly above about 0.92. The list shows a part of the results.

Test: chemical genetic growth profiling, strain panel (AID 1159580);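 note: tested at 20 µM; growth read once vehicle control cultures reached saturation at 30 °C; 1 = growth at the plate median or of vehicle wells; lower values mean less growth of the strain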
Details: S. cerevisiae deletion strains, growth OD

Measured: normalized growth

C[n+]1ccccc1/C=N/O
inactive: locus YAL013W, strain DEP1, stronger effect = lower value 1.01 | locus YAL021C, strain ccr4, stronger effect = lower value 0.99 | locus YAL026C, strain drs2, stronger effect = lower value 1.02 | locus YAL030W, strain snc1, stronger effect = lower value 1 | locus YBL061C, strain skt5, stronger effect = lower value 0.992 | locus YBR009C, strain hhf1, stronger effect = lower value 1.03 | locus YBR021W, strain FUR4, stronger effect = lower value 0.985 | locus YBR023C, strain chs3, stronger effect = lower value 0.995 | locus YBR171W, strain sec66, stronger effect = lower value 1 | locus YBR229C, strain ROT2, stronger effect = lower value 1.01 | locus YBR231C, strain swc5, stronger effect = lower value 1.02 | locus YBR279W, strain paf1, stronger effect = lower value 1.01 | locus YCL011C, strain gbp2, stronger effect = lower value 1.01 | locus YCL016C, strain dcc1, stronger effect = lower value 1.01 | locus YCL029C, strain bik1, stronger effect = lower value 1.01 | locus YCL069W, strain vba3, stronger effect = lower value 1 | locus YCR088W, strain abp1, stronger effect = lower value 1 | locus YDL005C, strain med2, stronger effect = lower value 0.986 | locus YDL035C, strain GPR1, stronger effect = lower value 1.01 | locus YDL040C, strain nat1, stronger effect = lower value 1.01 | locus YDL074C, strain BRE1, stronger effect = lower value 1 | locus YDL101C, strain DUN1, stronger effect = lower value 1.01 | locus YDL134C, strain PPH21, stronger effect = lower value 0.997 | locus YDL185W, strain tfp1, stronger effect = lower value 0.999 | locus YDL192W, strain arf1, stronger effect = lower value 1 | locus YDR001C, strain nth1, stronger effect = lower value 0.997 | locus YDR069C, strain doa4, stronger effect = lower value 1.02 | locus YDR101C, strain arx1, stronger effect = lower value 1 | locus YDR137W, strain rgp1, stronger effect = lower value 1.01 | locus YDR150W, strain NUM1, stronger effect = lower value 1.01 | locus YDR159W, strain sac3, stronger effect = lower value 0.967 | locus YDR162C, strain NBP2, stronger effect = lower value 1.01 | locus YDR195W, strain ref2 0.999 | locus YDR297W, strain sur2, stronger effect = lower value 1.01 | locus YDR318W, strain mcm21, stronger effect = lower value 0.994 | locus YDR334W, strain swr1, stronger effect = lower value 1 | locus YDR335W, strain msn5, stronger effect = lower value 1.01 | locus YDR388W, stronger effect = lower value 0.996 | locus YDR392W, strain spt3, stronger effect = lower value 0.918 | locus YDR502C, strain sam2, stronger effect = lower value 1 | locus YEL003W, strain gim4, stronger effect = lower value 1.01 | locus YEL037C, strain rad23, stronger effect = lower value 0.998 | locus YEL061C, strain CIN8 (second series), stronger effect = lower value 1.02 | locus YEL061C, strain CIN8, stronger effect = lower value 1.01 | locus YER015W, strain faa2, stronger effect = lower value 1.01 | locus YER016W, strain bim1, stronger effect = lower value 0.991 | locus YER110C, stronger effect = lower value 1.01 | locus YER111C, strain swi4, stronger effect = lower value 1 | locus YER155C, strain BEM2 (second series), stronger effect = lower value 1.02 | locus YER155C, strain BEM2, stronger effect = lower value 0.998 | locus YER167W, strain BCK2, stronger effect = lower value 1.01 | locus YFR010W, strain ubp6, stronger effect = lower value 1.02 | locus YGL078C, strain dbp3, stronger effect = lower value 1.02 | locus YGL086W, strain mad1, stronger effect = lower value 1.01 | locus YGL167C, strain pmr1, stronger effect = lower value 1.01 | locus YGL173C, strain kem1, stronger effect = lower value 0.991 | locus YGL227W, strain vid30, stronger effect = lower value 0.994 | locus YGL240W, strain doc1, stronger effect = lower value 0.993 | locus YGL248W, strain PDE1, stronger effect = lower value 1.01 | locus YGL253W, strain hxk2, stronger effect = lower value 1.02 | locus YGR078C, strain PAC10, stronger effect = lower value 1.01 | locus YGR135W, strain pre9, stronger effect = lower value 1.01 | locus YGR229C, strain SMI1, stronger effect = lower value 1.02 | locus YGR252W, strain gcn5, stronger effect = lower value 0.954 | locus YHR013C, strain ard1, stronger effect = lower value 0.982 | locus YHR027C, strain rpn1, stronger effect = lower value 1 | locus YHR030C, strain SLT2, stronger effect = lower value 1.01 and 1 | locus YHR079C, strain IRE1 (second series), stronger effect = lower value 0.995 | locus YHR079C, strain IRE1, stronger effect = lower value 0.997 | locus YHR094C, strain hxt1, stronger effect = lower value 1 | locus YHR129C, strain ARP1, stronger effect = lower value 1.01 | locus YHR142W, strain chs7, stronger effect = lower value 1.02 | locus YHR200W, strain rpn10, stronger effect = lower value 0.99 | locus YIL066C, strain RNR3, stronger effect = lower value 1.01 | locus YIL073C, strain SPO22, stronger effect = lower value 0.996 | locus YIL125W, strain kgd1, stronger effect = lower value 0.985 | locus YIR030C, strain dcg1, stronger effect = lower value 1.01 | locus YJL092W, strain hpr5, stronger effect = lower value 1.01 | locus YJL095W, strain BCK1 (second series), stronger effect = lower value 0.99 | locus YJL095W, strain BCK1, stronger effect = lower value 1.01 | locus YJL115W, strain asf1, stronger effect = lower value 1.01 | locus YJL129C, strain trk1, stronger effect = lower value 1.01 | locus YJL134W, strain LCB3, stronger effect = lower value 1.01 | locus YJL154C, strain vps35, stronger effect = lower value 1.02 | locus YJL164C, strain tpk1, stronger effect = lower value 1 | locus YJL166W, strain qcr8, stronger effect = lower value 1.01 | locus YJL168C, strain set2, stronger effect = lower value 0.995 | locus YJL187C, strain SWE1 (second series), stronger effect = lower value 1.01 | locus YJR043C, strain POL32, stronger effect = lower value 0.995
